Test results taken from PubChem BioAssay (NCATS).
Inconclusive results are not listed. Entries that show only a call come without a potency. Active and inactive are the calls of the source. Unless noted, the call rests on the fitted dose curve; in most records, active means well fitted curve in the direction sought with a large enough effect; inconclusive means small, poorly fitted or top-dose-only effect, or another doubt; inactive means no such curve, though single readings can be large; an effect the other way counts as inactive or inconclusive.

What was measured:
[1] = qHTS for Inhibitors of the Functional Ribonucleoprotein Complex (vRNP) of Lassa (LASV) Arenavirus: Viability assay - alamar blue signal for LASV Primary Screen (AID 1347083; calls by dose curve; tested in HEK293 reporter line; further: nearly all actives have a fitted effect of over 80% in size)
[2] = qHTS for Inhibitors of the Functional Ribonucleoprotein Complex (vRNP) of Lymphocytic Choriomeningitis Arenaviruses (LCMV): Viability assay - alamar blue signal for LCMV Primary Screen (AID 1347085; calls by dose curve; tested in HEK293 reporter line; further: nearly all actives have a fitted effect of over 80% in size)
[3] = biological target: Nucleoprotein (Lymphocytic choriomeningitis virus (strain Armstrong)) (UniProt P09992); assay: qHTS for Inhibitors of the Functional Ribonucleoprotein Complex (vRNP) of Lymphocytic Choriomeningitis Arenaviruses (LCMV): LCMV Primary Screen - GLuc reporter signal (AID 1347086; calls by dose curve; further: nearly all actives have a fitted effect of over 70% in size)
Chain of Nucleoprotein (Lymphocytic choriomeningitis virus (strain Armstrong)) (P09992 whole entry, looked up): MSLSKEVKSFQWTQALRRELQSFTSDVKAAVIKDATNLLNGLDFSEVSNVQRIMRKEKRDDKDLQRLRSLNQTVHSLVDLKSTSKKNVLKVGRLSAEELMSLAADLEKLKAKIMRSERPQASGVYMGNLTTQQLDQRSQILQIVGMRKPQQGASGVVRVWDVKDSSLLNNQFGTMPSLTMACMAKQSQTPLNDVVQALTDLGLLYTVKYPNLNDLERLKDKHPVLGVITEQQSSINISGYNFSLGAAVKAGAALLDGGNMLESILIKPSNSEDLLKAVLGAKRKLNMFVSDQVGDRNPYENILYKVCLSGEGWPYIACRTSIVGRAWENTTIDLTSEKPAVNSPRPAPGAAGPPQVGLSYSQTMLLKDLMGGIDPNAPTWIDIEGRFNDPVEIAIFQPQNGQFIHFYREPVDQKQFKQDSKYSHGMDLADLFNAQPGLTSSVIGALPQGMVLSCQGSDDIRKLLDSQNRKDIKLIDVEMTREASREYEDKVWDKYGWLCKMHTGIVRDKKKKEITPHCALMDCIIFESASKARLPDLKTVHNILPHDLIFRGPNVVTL

[4] = qHTS of pediatric cancer cell lines to identify multiple opportunities for drug repurposing: Primary screen for TC32 cells (AID 1347089); further: nearly all actives have a fitted effect of over 60% in size
How it was run: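 In the primary qHTS, MIPE compounds were tested at 11 concentrations (0.78 nM to 46 µM) and NPC compounds at 8 (0.59 nM to 46 µM) on TC32 cells for 48 h. CellTiter-Glo luminescence gave viability.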

[5] = qHTS of pediatric cancer cell lines to identify multiple opportunities for drug repurposing: Primary screen for DAOY cells (AID 1347090); further: nearly all actives have a fitted effect of over 55% in size
How it was run: (§1)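 Eight- or eleven-point concentration series, 48 h treatment at 37 degrees C in growth media; readout CellTiter-Glo luminescence. Potency and efficacy were taken from the concentration-response curves.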

[6] = qHTS of pediatric cancer cell lines to identify multiple opportunities for drug repurposing: Primary screen for SJ-GBM2 cells (AID 1347091)
How it was run: as §1

[7] = qHTS of pediatric cancer cell lines to identify multiple opportunities for drug repurposing: Primary screen for A673 cells (AID 1347092); further: nearly all actives have a fitted effect of over 45% in size
How it was run: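 48 h compound exposure, A673, 500-1,000 cells/well, 37 degrees C/5% CO2. MIPE: 11-point, 0.78 nM-46 µM; NPC: 8-point, 0.59 nM-46 µM (final). Readout CellTiter-Glo luminescence after 15 min RT.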

[8] = qHTS of pediatric cancer cell lines to identify multiple opportunities for drug repurposing: Primary screen for BT-37 cells (AID 1347094)
How it was run: (§2)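 CRCs from 8- or 11-point titrations (lowest final 0.59 nM NPC, 0.78 nM MIPE). Cell viability: CellTiter-Glo after 48 h incubation, 15 min room-temperature development, luminescence imaging.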

[9] = qHTS of pediatric cancer cell lines to identify multiple opportunities for drug repurposing: Primary screen for SK-N-MC cells (AID 1347093)
How it was run: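 Metabolically active cells were quantified by ATP-dependent luminescence (CellTiter-Glo, 15 min at room temperature) following 48 h treatment. Cells had been plated at 500-1,000 per well and settled for 5 h beforehand.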

[10] = qHTS of pediatric cancer cell lines to identify multiple opportunities for drug repurposing: Primary screen for NB-EBc1 cells (AID 1347095)
How it was run: as §2
Potency means the concentration at half of the fitted maximal effect.

SMILES	Potency [1]	Potency [2]	Potency [3]	Potency [4]	Potency [5]	Potency [6]	Potency [7]	Potency [8]	Potency [9]	Potency [10]
C#C[C@]1(O)C=C[C@@H]2[C@@H]3CCC4=CC(=O)CC[C@@H]4[C@H]3CC[C@@]21CC	inactive	inactive	inactive	inactive	inactive	inactive	inactive	inactive		
O=[N+]([O-])c1ccc([As](=O)(O)O)cc1	inactive	inactive	inactive	inactive	inactive	inactive	inactive	inactive	inactive	inactive
CC(C)(C)NC[C@H](O)c1ccc(O)cc1Cl	inactive	inactive	inactive	inactive	inactive	inactive	inactive		inactive	inactive
O=S(=O)(O)C(F)(F)C(F)(F)C(F)(F)C(F)(F)F	inactive	inactive	inactive	inactive	inactive	inactive	inactive	inactive	inactive	inactive
CN[C@@H](C)[C@H](O)c1ccccc1	inactive	inactive	inactive	inactive	inactive	inactive	inactive		inactive	inactive
Cc1[nH]nc2ccc(-c3cncc(OC[C@@H](N)Cc4c[nH]c5ccccc45)c3)cc12	172 nM (active)	432 nM (active)	243 nM (active)	1860 nM (active)	1870 nM (active)	1050 nM (active)	118 nM (active)	1530 nM (active)	264 nM (active)	1660 nM (active)
CCCCC(CC)COC(=O)c1ccccc1C(=O)OCC(CC)CCCC (stereo not given)	inactive	inactive	inactive	inactive	inactive	inactive	inactive	inactive	inactive	inactive
CN(C)[C@@H]1C(=O)C(C(N)=O)=C(O)[C@@]2(O)C(=O)C3=C(O)c4c(O)cccc4[C@@](C)(O)[C@H]3[C@H](O)[C@@H]12	inactive	inactive	inactive	inactive	inactive	inactive	inactive		inactive	inactive
